In PubChem BioAssay AID1159571 (Broad Institute, 2015) one finds outcome data, which are given here for five molecules.

Measured potencies and affinities stand elsewhere. Calls of active or inactive are those of the source. No rule for the calls is given here.

The assay can be described thus: P. falciparum ATP4 D1247Y mutant growth inhibitors, dose response, NITD609-resistant line, SYBR Green, dry powder (AID 1159571). Conditions: series mostly up to 19.5 µM.
Regarding `O=C(NC[C@@H]1CC[C@H]2[C@H](CN2Cc2cc(-c3ccccc3)on2)O1)c1ccc2c(c1)OCO2`, the molecule was called inactive. Turning to `Cc1ccccc1-c1ccccc1[C@H]1[C@@H](C#N)N(C(=O)c2ccccc2)[C@@H]1CO`, the molecule was classed as inactive. The same measure for `COc1ccc(S(=O)(=O)Nc2ccc3c(c2)CC(=O)N([C@@H](C)CO)C[C@H](C)[C@H](CN(C)S(=O)(=O)c2ccc(OC)cc2)O3)cc1`: “inactive”; for `C[C@@H]1CN([C@H](C)CO)C(=O)c2cccc(NC(=O)c3ccc(-c4nccs4)cc3)c2O[C@H]1CN(C)Cc1ccc(C(F)(F)F)cc1`: “inactive”; for `COc1cccc(C#Cc2ccc([C@H]3[C@@H](CO)N(C(=O)c4ccccn4)[C@H]3C#N)cc2)c1`: “inactive”.
